Test results from PubChem BioAssay AID720580 (National Center for Advancing Translational Sciences (NCATS), 2013).
“And” between values parts separate entries of the source, which are not always exact repeats. Equal values may be shown once. Screen size: about 330,000 compounds; about 1,500 (0.45%) were called active. About 6% were inconclusive and are not listed. Calls come from the whole dose curve; tested in A549 cells. Shown is part of a subset that was picked to be rich in actives. A call without a number means that no potency is given here. Some structures have more than one record in an assay (separate samples or runs), and their calls can disagree.

Assay: qHTS for Stage-Specific Inhibitors of Vaccinia Orthopoxvirus: Venus Reporter Primary qHTS; note: nearly all actives have a fitted effect of over 30% in size
Settings: Vaccinia virus Venus reporter expression, fluorescence; series mostly up to 36.5 µM
Potency is the fitted concentration of half-maximal effect.

Row | SMILES | Potency
1 | COc1cccc(CNCCc2c[nH]c3ccccc23)c1OCc1ccccc1F | 10 µM (active)
2 | C#CCOCCOCCOCCNc1nc(N2CCN(C(=O)CCCCCCCCCCNC(=O)Cn3cc(CCCCCN)nn3)CC2)nc(N2CCN(C(=O)CCCCCCCCCCNC(=O)[C@H](CO)n3cc(CCCSC)nn3)CC2)n1 | 10 µM (active)
3 | CC(=O)/C(=N\Nc1ccc(Cl)cc1Cl)Sc1cccc2cccnc12 | 10 µM (active)
4 | COc1ccc(C(=O)NCc2nnc(SCC(=O)NC3=NCCS3)n2C)cc1 | inactive
5 | O=C(CCC(=O)N/N=C/c1ccc(Br)o1)N/N=C/c1ccc(Br)o1 | inactive
6 | C=CC(=O)Nc1ccc(Nc2ccnc(Nc3ccc(N4CCN(C)CC4)cc3)n2)cc1 | 10 µM (active)
7 | COc1ccc(C(NC(=O)C2CCN(CCCc3ccccc3)CC2)c2cccs2)cc1 (stereo not drawn) | inactive
8 | O=[N+]([O-])c1ccc(/C=C/c2ccc3cccnc3c2)cc1 | inactive
9 | COc1ccc(-c2nc(=N)sn2-c2ccccc2)cc1 | inactive
10 | COc1ccc(-c2csc(C(O)c3cccc(Cl)c3)n2)cn1 (stereo not drawn) | inactive
11 | Cc1ccc(Cc2c(-c3ccco3)nc3ccc(Cl)cn23)cc1 | inactive
12 | CC(=O)NCCNC(=O)c1cc(-c2cccc3ccccc23)nc2ccccc12 | inactive
13 | CCCc1ccc(OCc2ccc(C(=O)N/N=C/c3cccc([N+](=O)[O-])c3)o2)c(OC)c1 | 7.08 µM (active)
14 | COc1ccc(C(C(=O)Nc2c(C)cccc2C)N2CCN(c3ccc(C)cc3)CC2)cc1 (stereo not drawn) | inactive
15 | CCOc1ccc2nc(N3CCCN(CCCn4cccn4)CC3)nc(C)c2c1 | inactive
16 | Cc1cc(Br)cn2c(Cc3ccccc3C(F)(F)F)c(C3CCCCC3)nc12 | inactive
17 | COC1=C(N2CCOCC2)C(=O)c2ccccc2C1=O | inactive
18 | C/C(CC1CC(C)(C)OC1=O)=N/Nc1nc(-c2ccccc2)cs1 (stereo not drawn) | inactive
19 | Cc1[nH]n(-c2cccc(Cl)c2)c(=O)c1-c1ccc(Cl)cc1 | 28.2 µM (active)
20 | COc1ccc(-c2nc3ccc(Br)cn3c2Cc2ccc(C)cc2)cc1OC | inactive
21 | COc1ccc(CCNC(=O)CCc2ccccc2O)cc1OC | inactive

Row | SMILES | Potency
22 | CCCCCCCNc1ccc(/C=C/c2ccnc3ccccc23)cc1 | inactive
23 | CNC(=O)C(NC(=O)c1ccccc1)=C(C)C | inactive
24 | CCCCCc1c(-c2ccc(OC)c(OC)c2)ncn1CCc1ccccc1OC | inactive
25 | CC[C@H]1CN2CCc3cc(OC)c(OC)cc3[C@@H]2C[C@@H]1C[C@H]1NCCc2cc(OC)c(OC)cc21 | 0.562 µM (active)
26 | c1ccc2c(c1)[I+]c1ccccc1-2 | inactive and 10 µM (active)
27 | Cc1ccc(S(=O)(=O)N2CCN(c3ncnc4ccccc34)CC2)cc1 | inactive
28 | CCC(c1nc2ccccc2[nH]1)n1c(=O)c(-c2cccs2)nc2ccccc21 (stereo not drawn) | inactive
29 | CCCCC(=O)N/N=C/c1c(O)n(CC)c(=S)n(CC)c1=O | 12.6 µM (active)
30 | CC1(C(=O)Nc2ccc3c(c2)OCCO3)CCN1C(=O)Cc1cc(F)ccc1F (stereo not drawn) | inactive
31 | CCc1ccc(-c2nn(-c3ccccc3C)cc2C(=O)N2CCN(C3CCS(=O)(=O)C3)CC2)cc1 (stereo not drawn) | inactive
32 | CCN1CCC(O)(/C=C/c2ccc(C)cc2)C(C(=O)/C=C/c2ccc(C)cc2)C1 (stereo not drawn) | 17.8 µM (active)
33 | COc1ccc(-c2nn(-c3ccccc3)cc2/C=N/Nc2ccccn2)cc1OC | 14.1 µM (active)
34 | COc1ccc(C(C)(O)c2nc(-c3ccc(C)c(C)c3)cs2)cc1 (stereo not drawn) | inactive
35 | CC(C)(C)NC(=O)C(CCc1ccccc1)n1c(=O)c(-c2ccccc2)nc2ccccc21 (stereo not drawn) | inactive
36 | O=C(NC1(C(F)(F)F)NC(=O)N(C2CCCCC2)C1=O)c1ccco1 (stereo not drawn) | inactive
37 | COc1ccc2c(c1)NC(=O)C2CC(=O)N1CCOc2c(cc(-c3cnc4ccccc4c3)cc2OC)C1 (stereo not drawn) | inactive
38 | COc1ccc(OC)c(NC(=O)C2(C)CCN2C(=O)Cc2ccccc2)c1 (stereo not drawn) | inactive
39 | CCOC(=O)[C@]12CCCC=C1N(Cc1ccc3c(c1)OCO3)C(=O)[C@H](CC(=O)N1CCN(C(=O)c3ccco3)CC1)C2 | inactive
40 | CNc1cncc(-c2ccc(NS(C)(=O)=O)cc2)n1 | inactive
41 | CCOC(=O)[C@]12CCCC=C1N(CCC1=CCCCC1)C(=O)[C@H](CC(=O)N1CCOCC1)C2 | inactive
42 | CCOC(=O)N(C)c1c(CC)nc2c(OCc3ccccc3C(=O)OC)cccn12 | inactive

Row | SMILES | Potency
43 | CCc1nc2c(OCc3ccc(C(=O)OC)cc3)cccn2c1N(C)C(=O)C(C)C | inactive
44 | CC1=C(C(=O)Nc2ccccc2)S(=O)(=O)CCO1 | 0.794 µM (active)
45 | CCCC[C@@H]1CN=C(N)N1CCCC | inactive
46 | Cc1cccc(C)c1NC(=O)CN1CCN(c2ccc(F)cc2)CC1 | inactive
47 | O=C(Nc1ccc2c(c1)OCCO2)C(C1CC1)N1CCC(Cc2ccccc2)CC1 (stereo not drawn) | inactive
48 | CCOC(=O)C1=CC[C@@H](c2ccncc2)N(S(=O)(=O)c2ccc(C)cc2)C1 | inactive
49 | CCOc1ccc(NC(=O)CSc2nnc3c(n2)[nH]c2ccc(S(=O)(=O)N4CCOCC4)cc23)cc1 | inactive
50 | Cc1noc(C)c1COc1ccc2ccc(=O)oc2c1 | inactive
51 | CC(C)CNc1ncnc2c1cnn2Cc1ccc(Cl)cc1 | inactive
52 | CC(C)OC(=O)c1ccc(COc2ccc3ccc(=O)oc3c2)o1 | inactive
53 | O=C(Nc1ccccc1Cl)/C(Cl)=C(\Cl)S(=O)c1ccccc1 (stereo not drawn) | 10 µM (active)
54 | Cc1ccc(NC(=S)NC(=O)c2ccc(-c3ccccc3)cc2)cc1 | inactive
55 | CN1CCN(c2ccc(NC(=O)c3cc(Cl)c4c(c3)OCCO4)cc2)CC1 | inactive
56 | CCCCCc1c(-c2cccc(Br)c2)ncn1CCc1ccccc1OC | inactive
57 | Cc1cccc(NC(=O)COC(=O)c2ccccc2OCc2cccc(Br)c2)c1 | inactive
58 | Cn1c(=O)[nH]c(=O)c2c1nc(N1CCN(C(c3ccccc3)c3ccccc3)CC1)n2CCO | 12.6 µM (active)
59 | CCOc1ccc(/C=N\NC(=O)c2c(C)nc3cc(C)ccn23)cc1 | inactive
60 | S=C(c1ccccc1)N1CCCC1 | inactive
61 | CCCCOc1ccc(C(=O)NO)cc1 | inactive
62 | Cc1cnc(NC(=O)CSc2nnc(-c3ccc(Cl)cc3Cl)n2N)s1 | inactive
63 | C=CCC[C@H](CCCCC)OC(=O)/C=C/[C@H](O)[C@@H](O)C[C@@H](O)CC=C | inactive
